Reference: PubChem BioAssay AID1159580 (chemical genetic matrix, 2015)
Out of some 5,500 compounds screened, about 2,000 (36%) were called active. About 18% were inconclusive and are not listed. No stated cut-off is given here; in the data, active means normalized growth mostly below about 0.91 (no sharp cut-off); inconclusive means no clear call, values can overlap the other calls; inactive means mostly above about 0.92. The list shows a part of the results.

Test: chemical genetic growth profiling, strain panel (AID 1159580);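 further: tested at 20 µM; growth read once vehicle control cultures reached saturation at 30 °C; 1 = growth at the plate median or of vehicle wells; lower values mean less growth of the strain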
Settings: S. cerevisiae deletion strains, growth OD
[1] = locus YAL021C, strain ccr4, hits give low values
[2] = locus YAL026C, strain drs2, hits give low values
[3] = locus YAL030W, strain snc1, hits give low values
[4] = locus YBL061C, strain skt5, hits give low values
[5] = locus YBR009C, strain hhf1, hits give low values
[6] = locus YBR023C, strain chs3, hits give low values
[7] = locus YBR171W, strain sec66, hits give low values
[8] = locus YBR231C, strain swc5, hits give low values
[9] = locus YBR279W, strain paf1, hits give low values
[10] = locus YCL011C, strain gbp2, hits give low values
[11] = locus YCL016C, strain dcc1, hits give low values
[12] = locus YCL061C, strain MRC1, hits give low values
[13] = locus YCL069W, strain vba3, hits give low values
[14] = locus YCR088W, strain abp1, hits give low values
[15] = locus YDL005C, strain med2, hits give low values
[16] = locus YDL040C, strain nat1, hits give low values
[17] = locus YDR001C, strain nth1, hits give low values
[18] = locus YDR069C, strain doa4, hits give low values
[19] = locus YDR137W, strain rgp1, hits give low values
[20] = locus YDR159W, strain sac3, hits give low values
[21] = locus YDR297W, strain sur2, hits give low values
[22] = locus YDR334W, strain swr1, hits give low values
[23] = locus YDR335W, strain msn5, hits give low values
[24] = locus YDR392W, strain spt3, hits give low values
[25] = locus YEL003W, strain gim4, hits give low values
[26] = locus YEL037C, strain rad23, hits give low values
[27] = locus YEL061C, strain CIN8 (second series), hits give low values
[28] = locus YER015W, strain faa2, hits give low values
[29] = locus YER016W, strain bim1, hits give low values
[30] = locus YER111C, strain swi4, hits give low values
[31] = locus YER155C, strain BEM2 (second series), hits give low values
[32] = locus YFR010W, strain ubp6, hits give low values
[33] = locus YGL167C, strain pmr1, hits give low values
[34] = locus YGL173C, strain kem1, hits give low values
[35] = locus YGL227W, strain vid30, hits give low values
[36] = locus YGL240W, strain doc1, hits give low values
[37] = locus YGL253W, strain hxk2, hits give low values
[38] = locus YHR013C, strain ard1, hits give low values
[39] = locus YHR027C, strain rpn1, hits give low values
[40] = locus YHR030C, strain SLT2, hits give low values
[41] = locus YHR079C, strain IRE1, hits give low values
[42] = locus YHR142W, strain chs7, hits give low values
[43] = locus YJL092W, strain hpr5, hits give low values
[44] = locus YJL095W, strain BCK1 (second series), hits give low values
[45] = locus YJL095W, strain BCK1, hits give low values
[46] = locus YJL115W, strain asf1, hits give low values
[47] = locus YJL129C, strain trk1, hits give low values
[48] = locus YJL154C, strain vps35, hits give low values
[49] = locus YJL164C, strain tpk1, hits give low values
[50] = locus YJL166W, strain qcr8, hits give low values
[51] = locus YJL187C, strain SWE1, hits give low values
[52] = locus YJR066W, strain TOR1, hits give low values
[53] = locus YKL160W, strain elf1, hits give low values
[54] = locus YKR026C, strain gcn3, hits give low values
[55] = locus YKR091W, strain srl3, hits give low values
[56] = locus YLL001W, strain dnm1, hits give low values
[57] = locus YLL026W, hits give low values
[58] = locus YLL041C, strain sdh2, hits give low values
[59] = locus YLR027C, strain aat2, hits give low values
[60] = locus YLR113W, strain HOG1, hits give low values
[61] = locus YLR221C, strain rsa3, hits give low values
[62] = locus YLR258W, strain gsy2, hits give low values
[63] = locus YLR262C, strain YPT6 (second series), hits give low values
[64] = locus YLR320W, strain mms22, hits give low values
[65] = locus YLR342W, strain FKS1, hits give low values
[66] = locus YLR357W, strain rsc2, hits give low values
[67] = locus YLR370C, strain arc18, hits give low values
[68] = locus YLR384C, strain iki3, hits give low values
[69] = locus YML120C, strain ndi1, hits give low values
[70] = locus YMR058W, strain fet3, hits give low values
[71] = locus YMR125W, strain sto1, hits give low values
[72] = locus YMR129W, hits give low values
[73] = locus YMR205C, strain PFK2, hits give low values
[74] = locus YMR231W, strain pep5, hits give low values
[75] = locus YNL071W, strain lat1, hits give low values
[76] = locus YNL183C, strain NPR1, hits give low values
[77] = locus YNL209W, strain ssb2, hits give low values
[78] = locus YNL248C, strain rpa49, hits give low values
[79] = locus YNL322C, strain KRE1 (second series), hits give low values
[80] = locus YNR049C, strain mso1, hits give low values
[81] = locus YOR001W, strain rrp6, hits give low values
[82] = locus YOR070C, strain gyp1, hits give low values
[83] = locus YOR080W, strain dia2, hits give low values
[84] = locus YOR083W, strain WHI5, hits give low values
[85] = locus YOR106W, strain vam3, hits give low values
[86] = locus YOR231W, strain MKK1, hits give low values
[87] = locus YOR265W, strain rbl2, hits give low values
[88] = locus YOR270C, strain vph1, hits give low values
[89] = locus YOR290C, strain snf2, hits give low values
[90] = locus YPL051W, strain arl3, hits give low values
[91] = locus YPL078C, strain atp4, hits give low values
[92] = locus YPL106C, strain sse1, hits give low values
[93] = locus YPL240C, strain hsp82, hits give low values
[94] = locus YPL256C, strain CLN2, hits give low values

Measured: normalized growth

CCCCCCCCCCCCCc1ccco1
inactive: [1] 1.01 | [2] 0.976 | [3] 0.991 | [4] 0.979 | [6] 0.969 | [7] 0.991 | [8] 0.938 | [9] 0.947 | [10] 0.954 | [11] 0.973 | [12] 0.96 | [13] 0.989 | [14] 0.993 | [15] 0.988 | [16] 0.983 | [17] 0.989 | [18] 0.964 | [19] 0.886 | [20] 0.933 | locus YDR195W, strain ref2 0.973 | [21] 0.989 | [22] 0.987 | [23] 0.987 | [25] 0.953 | [26] 0.983 | [27] 0.976 | [28] 0.989 | [29] 0.978 | [30] 0.966 | [32] 0.96 | [33] 0.979 | [34] 0.968 | [35] 0.971 | [36] 0.936 | [37] 0.98 | [39] 0.992 | [40] 0.951 | [41] 0.937 | [42] 0.922 | [43] 0.988 | [44] 0.939 | [45] 0.977 | [46] 0.99 | [47] 0.925 | [48] 0.991 | [51] 0.978 | [52] 0.944 | [53] 0.931 | [54] 0.966 | [55] 0.989 | [56] 0.976 | [57] 0.949 | [58] 0.99 | [59] 0.939 | [60] 0.939 | [62] 0.94 | [65] 0.986 | [66] 0.99 | [67] 0.989 | [68] 0.983 | [69] 0.959 | [70] 0.925 | [71] 0.934 | [72] 0.985 | [74] 0.985 | [76] 0.908 | [77] 0.993 | [78] 0.999 | [79] 0.995 | [80] 0.989 | [81] 0.974 | [82] 0.944 | [83] 1 | [84] 0.96 | [85] 0.927 | [86] 0.899 | [87] 0.981 | [88] 0.929 | [89] 0.913 | [90] 0.964 | [91] 0.947 | [92] 1.01 | [93] 0.991 | [94] 0.91
active: [5] 0.825 | [24] 0.266 | [31] 0.635 | [38] 0.699 | [49] 0.915 | [50] 0.835 | [61] 0.889 | [63] 0.816 | [64] 0.81 | [73] 0.841 | [75] 0.621

C#CCCCCCCCCCCCc1ccco1
inactive: [1] 1.02 | [2] 0.98 | [3] 0.997 | [4] 0.999 | [5] 0.954 | [6] 0.994 | [7] 0.997 | [8] 0.995 | [9] 1 | [10] 0.983 | [11] 0.999 | [12] 1 | [13] 0.995 | [14] 0.992 | [15] 0.991 | [16] 0.987 | [17] 0.99 | [18] 0.983 | [19] 0.993 | [20] 0.958 | locus YDR195W, strain ref2 0.99 | [21] 1 | [22] 0.999 | [23] 0.989 | [25] 1.01 | [26] 1.01 | [27] 1 | [28] 0.992 | [29] 0.988 | [30] 0.972 | [32] 0.996 | [33] 0.999 | [34] 0.989 | [35] 0.991 | [36] 0.995 | [37] 0.989 | [38] 0.869 | [39] 1 | [42] 0.971 | [43] 0.989 | [44] 0.997 | [46] 0.987 | [47] 0.968 | [48] 1.01 | [49] 0.973 | [50] 0.947 | [51] 1 | [53] 0.985 | [54] 0.964 | [55] 0.993 | [56] 0.981 | [57] 0.982 | [58] 1 | [59] 0.985 | [61] 0.975 | [62] 0.99 | [63] 0.917 | [64] 0.932 | [65] 0.989 | [66] 0.975 | [67] 0.998 | [68] 0.987 | [69] 1 | [70] 0.987 | [71] 0.958 | [72] 0.998 | [73] 0.938 | [74] 0.993 | [77] 0.998 | [78] 0.982 | [79] 0.983 | [80] 0.996 | [81] 1 | [82] 1.01 | [83] 0.993 | [84] 0.985 | [85] 0.949 | [87] 1 | [88] 0.962 | [89] 0.975 | [90] 0.988 | [91] 0.991 | [92] 1.04 | [93] 1
active: [24] 0.603 | [31] 0.849 | [75] 0.877

C=CCCCCCCCCCCCc1ccco1
active: [2] 0.869 | [4] 0.896 | [5] 0.659 | [6] 0.905 | [8] 0.873 | [9] 0.873 | [10] 0.803 | [11] 0.861 | [13] 0.848 | [14] 0.916 | [19] 0.629 | [20] 0.854 | [21] 0.878 | [23] 0.84 | [24] 0.0917 | [25] 0.884 | [27] 0.52 | [28] 0.913 | [29] 0.814 | [31] 0.309 | [34] 0.868 | [35] 0.766 | [36] 0.869 | [37] 0.82 | [38] 0.613 | [42] 0.53 | [44] 0.587 | [45] 0.877 | [49] 0.819 | [50] 0.589 | [53] 0.732 | [56] 0.885 | [59] 0.727 | [60] 0.832 | [61] 0.66 | [62] 0.861 | [63] 0.582 | [64] 0.621 | [65] 0.858 | [70] 0.692 | [71] 0.807 | [73] 0.719 | [75] 0.253 | [78] 0.879 | [82] 0.833 | [84] 0.863 | [85] 0.819 | [86] 0.856 | [88] 0.626 | [90] 0.754 | [91] 0.79 | [93] 0.847
inactive: [1] 0.981 | [3] 0.939 | [7] 0.995 | [15] 0.979 | [16] 0.999 | [17] 1.01 | [18] 0.94 | locus YDR195W, strain ref2 0.939 | [26] 0.995 | [30] 0.975 | [32] 0.921 | [33] 1.01 | [39] 0.937 | [40] 0.87 | [41] 0.858 | [43] 0.933 | [46] 0.984 | [47] 0.877 | [48] 1.01 | [52] 0.925 | [54] 0.986 | [55] 0.996 | [57] 0.935 | [58] 0.968 | [66] 0.967 | [67] 0.966 | [68] 0.967 | [69] 0.934 | [72] 0.976 | [74] 0.997 | [76] 0.869 | [77] 0.945 | [79] 0.976 | [80] 0.994 | [81] 0.954 | [83] 0.99 | [87] 0.976 | [89] 0.909 | [92] 0.96 | [94] 0.856
